Bioassay records deposited in PubChem by several laboratories.
Shown are actives, neighbours in structure and some others; about 21% of the full set was active somewhere.
CYP2C19 act: activators of human cytochrome P450 2C19. recombinant CYP2C19, luciferin-H EGE luminescence; stronger effect = higher value; 0 = fully inhibited enzyme, 1 = untreated enzyme. activation factor at 5 µM. 96,000 tested, under 10 active. AID 1025;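 active = activation factor of at least 2 at 5 µM in the primary screen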;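 also: 0 = wells with 2.5 mM tranylcypromine and 1 = vehicle-only wells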
MRP resist rev: compounds reversing MRP-mediated drug resistance. AID 602. differential viability (reversal), % at 10 µM. hit rate 0.04% among 85,000. H69AR cells + 2 uM doxorubicin, CellTiter-Glo, 72 h;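 active = viability drop by adding the cancer drug above about 55%, with treated viability meeting a 40% cutoff, limit read from the data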;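 also: viability without doxorubicin minus viability with 2 µM doxorubicin for each compound; larger differential means the compound sensitizes cells more to doxorubicin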
CYP2C9 inhib: blocks human cytochrome P450 2C9; P11712; CYP2C9 Supersomes, luciferin-H conversion, luminescence; inhibition, % at 5 µM; hit rate 20% among 96,000;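 active = blocking of liver enzyme CYP2C9 beyond about 50% at 5 µM, limit read from the data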
Target sequence (P11712 whole entry, looked up): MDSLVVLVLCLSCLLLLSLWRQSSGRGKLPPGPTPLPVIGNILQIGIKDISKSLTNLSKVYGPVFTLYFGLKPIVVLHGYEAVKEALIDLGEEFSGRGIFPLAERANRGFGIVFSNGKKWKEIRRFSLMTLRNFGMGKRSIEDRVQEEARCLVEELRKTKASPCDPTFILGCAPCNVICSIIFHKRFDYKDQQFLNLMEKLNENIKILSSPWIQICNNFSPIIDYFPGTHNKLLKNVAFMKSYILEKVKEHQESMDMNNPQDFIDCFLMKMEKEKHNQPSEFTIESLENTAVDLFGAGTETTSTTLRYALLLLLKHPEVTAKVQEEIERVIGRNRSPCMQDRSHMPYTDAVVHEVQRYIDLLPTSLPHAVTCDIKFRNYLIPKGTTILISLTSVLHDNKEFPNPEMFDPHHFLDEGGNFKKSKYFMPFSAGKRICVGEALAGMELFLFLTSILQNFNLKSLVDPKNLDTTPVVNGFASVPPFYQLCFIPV
CYP2C9 act: increases human cytochrome P450 2C9 activity | recombinant CYP2C9, luciferin-H conversion, luminescence; stronger effect = higher value; factor 1 = untreated enzyme, 0 = blocked | activation factor at 5 µM | hit rate 1.4% among 96,000 | AID 1024;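 active = activation factor of 2 or more for CYP2C9 at a 5 µM dose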;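 also: 0 = sulfaphenazole-blocked wells and 1 = vehicle-only wells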
MRP-1 activ: activates MRP-1 | H69AR cells + doxorubicin, viability rescue, CellTiter-Glo | AID 799 | viability increase, % at 10 µM | hit rate 0.61% among 140,000;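 active = viability gain under doxorubicin at or above a set limit, the compound median plus 3 SD, cut at about 4.7% in these data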;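 also: MRP-1 overexpressing cells given doxorubicin 25 µM after compound pretreatment; 18-22 h compound pretreatment then 72 h with doxorubicin before readout; 0% = doxorubicin-only wells and 100% = vehicle-treated cells without doxorubicin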
CYP2C19 inhib: inhibitors of human CYP2C19; P33261; CYP2C19 Supersomes, luciferin-H EGE luminescence, 30 min; inhibition, % at 5 µM; hit rate 21% among 96,000;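 active = CYP2C19 inhibition above a set limit at 5 µM in the primary screen, cut at about 50% in these data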;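 also: plate controls were negative control wells for no effect and 2.5 mM tranylcypromine positive control for full effect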
Numbers without * were called inactive; x = no result shown.

SMILES	CYP2C19 act	MRP resist rev	CYP2C9 inhib	CYP2C9 act	MRP-1 activ	CYP2C19 inhib
CSc1nnc(SCC2=NNC(=O)SC2)s1	x	x	x	x	0	x
Cc1cc(O)c2c(-c3ccccc3)cc(=O)oc2c1	0.5	-19	76*	0.2	-2	52*
O=c1oc2ccccc2cc1NCc1ccccc1O	0.4	-18	22	0.8	-3	59*
COc1ccc(CNC(=O)C2CCC(CNS(=O)(=O)c3cccc4nsnc34)CC2)cc1 (configuration not stated)	1	10	2	1	0	0
Cc1csc(NC(=O)CSc2nnc(-c3ccccc3)o2)n1	0.8	12	13	0.9	-2	24
CCn1c(SCC(=O)NC(C)(C)C)nnc1-c1ccccn1	0.3	16	23	0.8	-1	73*
Cc1cc2c(C)nc(Cc3ccccc3)nc2o1	0.3	12	9	0.9	-2	74*
O=C(Cn1nnc(-c2ccncc2)n1)N(C1CCCCC1)C1CCCCC1	0.1	3	87*	0.1	-2	87*
Cc1ccc(Nc2nnc(SC3CCOC3=O)s2)c(C)c1 (configuration not stated)	x	x	x	x	-2	x
Cc1nn(-c2ccccc2)c2sc(-c3n[nH]c(=S)o3)cc12	1.1	x	66*	0.3	-1	-6
N#Cc1c(N)nc2c(c1-c1ccccc1)CCCC2	0.9	-6	-25	1.2	-3	14
O=C1C2C3C=CC(C3)C2C(=O)N1CCc1ccccc1 (configuration not stated)	0.1	-1	35	0.7	-1	90*
Cn1c(NCc2c[nH]c3ccccc23)nc2ccccc21	0.3	x	16	0.8	-2	69*
O=C(CSc1nnc(-c2ccncc2)n1Cc1ccccc1)NCCc1ccccc1	0.3	2	63*	0.4	-1	71*
COc1ccc(/C=C2/SC(=O)N(CCC(=O)Nc3ccccc3)C2=O)cc1OC	x	x	x	x	-3	x
COc1ccc(/C=C2\SC(c3ccc(C)cc3)=NC2=O)cc1OC	0.9	x	25	0.7	0	11
O=C(COc1ccc(Cl)cc1Cl)NCc1ccncc1	0	-55	95*	0	-1	100*
O=[N+]([O-])c1cccc(-c2nc(-c3ccncc3)no2)c1	0.1	x	53*	0.5	-3	95*
Cn1cnnc1Sc1cc(N2CCN(S(=O)(=O)c3ccc(Cl)c(Cl)c3)CC2)ccc1[N+](=O)[O-]	0	x	89*	0.1	-3	100*
Cc1cc(C(=O)N/N=C/c2cccc([N+](=O)[O-])c2)c(C)n1-c1ccccc1	x	x	x	x	1	x
O=C(/C=C/c1ccco1)N/C(=C\c1ccco1)C(=O)NCCc1nc2ccccc2[nH]1	x	x	x	x	-2	x
COc1ccc(C(=O)Nc2ccc(C(=O)Nc3nccs3)cc2)cc1[N+](=O)[O-]	x	x	x	x	1	x
CCn1c(COc2ccc(Cl)cc2)nnc1SCC(=O)Nc1ccc2c(c1)OCCO2	1.1	8	-1	1	4	-8
COc1ccc(-c2cc(=O)oc3cc(OCC(=O)c4cccc([N+](=O)[O-])c4)ccc23)cc1	x	x	x	x	-3	x
CCOc1cccc(-c2nnc3n2N=C(c2cc(OC)ccc2OC)CS3)c1	x	-39	x	x	-3	x
SMILES	CYP2C19 act	MRP resist rev	CYP2C9 inhib	CYP2C9 act	MRP-1 activ	CYP2C19 inhib
CCc1c(C)sc(NC(=O)c2cc(-c3ccc(OC)c(OC)c3)on2)c1C#N	1.1	-17	-4	1	-2	-12
O=C1CSC(=S)N1N=C1CCCCCC1	x	x	x	x	5.9*	x
O=C(c1ccco1)c1cn(CC(=O)N2CCCCC2)c2ccccc12	0.7	-20	34	0.7	-3	27
CCOC(=O)N1CCN(c2ccc(F)cc2[N+](=O)[O-])CC1	x	x	x	x	0	x
CC(=O)OC1COC(n2ccc3cc([N+](=O)[O-])ccc32)C(OC(C)=O)C1OC(C)=O (configuration not stated)	x	5	x	x	-3	x
CC(=O)c1cc(C#N)c(SCc2ccncc2)nc1C	0	-1	93*	0.1	-1	97*
CCCCCn1cnc2c(sc3nc4c(cc32)CSC(C)(C)C4)c1=O	x	x	x	x	1	x
CCc1ccc(C(=O)CSc2nc3cc(S(=O)(=O)N4CCOCC4)ccc3n2CC)cc1	x	x	x	x	3	x
CC(C)c1ccc(OCC(O)CN2CCN(c3ccccc3)CC2)cc1 (configuration not stated)	0.7	7	12	0.9	-3	35
FC(F)(F)c1ccc(Cl)c(NC(=S)NC2CC2)c1	x	x	x	x	-2	x
CCOc1ccc(NC(=O)CCN2CCN(c3ccccc3F)CC2)cc1	0.5	-28	68*	0.3	-1	51*
COc1cccc(NC(=O)CNC(=O)c2ccccc2)c1	0.5	-25	46	0.5	-1	50*
Cn1c(=O)[nH]c(=O)c2c1nc(N1CCOCC1)n2CCSc1ncccn1	x	3	x	x	x	x
CCOc1ccccc1N(CC(=O)N1CCOCC1)S(=O)(=O)c1ccc(SC)cc1	0.7	3	39	0.6	-3	29
CCOC(=O)C1CCCN(S(=O)(=O)c2ccc(OC)cc2)C1 (configuration not stated)	0	16	-142	2.4*	-1	96*
CCOC(=O)c1ccc(NS(=O)(=O)CC)cc1	0.3	1	80*	0.2	0	67*
COc1ccc(S(=O)(=O)Cc2ccc(C(=O)N3CCc4ccccc4C3)o2)cc1	0.1	7	53*	0.5	-1	89*
Cc1ccccc1-c1nc2ccccc2c(=O)n1C1CCS(=O)(=O)C1 (configuration not stated)	0.1	-8	3	1	-1	88*
Cc1cc(C)nc(SCCCn2c(=O)[nH]c3ccccc32)n1	0	31	-39	1.4	-2	97*
COc1ccc(C(c2nnnn2Cc2ccc(F)cc2)N2CCN(c3ccccc3)CC2)cc1 (configuration not stated)	0.8	-9	27	0.7	-1	22
COc1ccc2cc(CCNC(=O)c3ccc4c(c3)OCO4)c(=O)[nH]c2c1	0.6	-6	82*	0.2	-1	37
c1ccc(-c2nnc3n2CCCC3)cc1	1	x	0	1	-3	-1
Cc1cc(C)n(-c2ccc(C(=O)Nc3ccc4c(c3)OCCO4)cc2)n1	0.5	x	22	0.8	0	50*
CN1OC(c2ccccc2)=C(CO)C1c1ccccc1 (configuration not stated)	x	x	x	x	-3	x
Cc1csc(SCCn2c(N3CCCC3)nc3c2c(=O)[nH]c(=O)n3C)n1	0.7	7	42	0.6	0	27
CCN(CC)c1cc(-c2ccccc2)ncn1	x	x	x	x	1	x
